miR-21 act = qHTS Assay for Modulators of miRNAs and/orActivators of miR-21; AID 2288, 2010; Potency, µM (series often up to 38.3 µM), hits mostly activators; HeLa miR-21 FLuc reporter, luciferase, 48 h; 340,000 tested, under 10 active;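 note: miR-21 action dims this reporter so a rising signal means less miR-21 action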
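HeLa cells endogenously expressing miR-21, stably carrying CMV-driven firefly luciferase with a downstream miR-21 binding site, 2000 cells/well. Titrations up to approximately 40 uM, 48 hours; luciferase luminescence read.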
A549 viability = Nrf2 qHTS screen for inhibitors: counterscreen for cytotoxicity; Potency, µM (highest dose often 46 µM), actives largely listed as inhibitors; A549 ARE-Fluc cells, CellTiter-Fluor viability, 18-24 h; AID 504648, 2011; 0.16% of 390,000 active
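Cytotoxicity counterscreen: CellTiter-Fluor fluorescence was measured in A549 ARE_Fluc cells after 18-24 h of compound exposure in a concentration series. The subsequent BugLite luminescent read reports ARE-luciferase activity.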
Nrf2 block = Nrf2 qHTS screen for inhibitors | A549 ARE-Fluc reporter, luciferase luminescence, 18-24 h | Potency, µM (doses to about 46 µM), hits mostly inhibitors | 2.1% of 360,000 active | AID 504444, 2011; note: nearly all actives have a fitted effect of over 60% in size
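In this cell-based qHTS, ARE-driven firefly luciferase in A549 cells reports Nrf2 activity; the luminescent signal after BugLite lysis is the measured value, with a prior CellTiter-Fluor read for cell health.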
GRP78 ERSR act = qHTS for Inducers of the Endoplasmic Reticulum Stress Response (ERSR) in Human Glioma: qHTS; 0.02% of 420,000 active; AID 602332, 2012; Potency, µM, actives largely listed as activators; U87-MG GRP78 promoter luciferase reporter, 16 h; note: series mostly up to about 76 µM; nearly all actives have a fitted effect of over 35% in size
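Stably transfected U87-MG glioma cells carrying a GRP78-based luciferase sensor; 16 h compound incubation. Luminescence end-point read 10 min after Bright-Glo addition at room temperature.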
PTAP TSG101 blk = qHTS Assay for Iinhibitors of HIV-1 Budding by Blocking the Interaction of PTAP/TSG101; Fluorescence polarization, FITC-PTAP peptide / Tsg101 binding; Potency, µM (top dose mostly 115 µM), actives largely listed as inhibitors; Tumor susceptibility gene 101 protein (Homo sapiens), Q99816; 340,000 tested, under 10 active; active = well fitted inhibition curve with a large enough effect in the main read-out, with a control signal flat, not every such curve was filed as active; inconclusive = small, poorly fitted or top-dose-only effect, or effect the other way, or a change in a side signal; inactive = no such curve, though single readings can be large or run the other way
Target sequence (Q99816 whole entry, looked up): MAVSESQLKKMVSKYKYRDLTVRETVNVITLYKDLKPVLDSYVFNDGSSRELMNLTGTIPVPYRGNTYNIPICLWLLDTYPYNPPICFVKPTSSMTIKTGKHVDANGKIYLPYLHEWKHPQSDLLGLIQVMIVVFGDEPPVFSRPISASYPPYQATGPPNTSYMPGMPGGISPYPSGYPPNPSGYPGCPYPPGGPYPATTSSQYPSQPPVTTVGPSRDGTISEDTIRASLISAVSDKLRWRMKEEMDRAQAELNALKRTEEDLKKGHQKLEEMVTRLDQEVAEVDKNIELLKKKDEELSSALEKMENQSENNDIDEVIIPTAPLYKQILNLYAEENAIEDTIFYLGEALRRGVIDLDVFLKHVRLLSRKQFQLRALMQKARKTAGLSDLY
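Steps: Tsg101 binding domain dispensed (10 uM final), compounds pinned in DMSO, FITC-labeled PTAP-motif peptide added (50 nM final); after 20 min binding at room temperature, polarization measured.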
Nrf2 ARE act = qHTS of Nrf2 Activators; AREc32 ARE-luciferase reporter (MCF7-derived line), luminescence, 24 h; Potency, µM (doses to about 46.1 µM), hits mostly activators; 0.31% of 410,000 active; AID 624171, 2012; note: nearly all actives have a fitted effect of over 65% in size
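Luminescent ARE reporter assay in AREc32_Fluc cells: overnight plating at 37 deg C, 24 hr compound incubation, Steady-Glo added, 30 min RT before reading.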
Each line names hits and unclear results; the compound was inactive in the other large screens. An excerpt weighted towards active compounds, which were near 2.1% of everything screened. Unless noted, calls come from the whole dose curve; as a rule, active = well fitted curve in the direction sought with a large enough effect; inconclusive = small, poorly fitted or top-dose-only effect, or another doubt; inactive = no such curve, though single readings can be large; an effect the other way counts as inactive or inconclusive.

Cc1ccccc1N(C(=O)Cc1c[nH]c2ccccc12)C(C(=O)NC1CCCCC1)c1ccco1 (configuration not stated)	none
CCC(C)Nc1nc(N)c([N+](=O)[O-])c(Nc2cc(OC)ccc2OC)n1 (configuration not stated)	A549 viability inconclusive, Nrf2 block inconclusive
O=C(CSc1cn(CC(=O)N2CCCCCC2)c2ccccc12)Nc1ccccc1F	Nrf2 block 21µM (no result: PTAP TSG101 blk)
Cc1cc(N2C(=O)c3ccccc3C2=O)no1	none (no result: miR-21 act, GRP78 ERSR act, PTAP TSG101 blk, Nrf2 ARE act)
Cc1cc(C)c(C)c(S(=O)(=O)N2CCN(c3ncnc4sc(C)c(C)c34)CC2)c1C	none
Clc1ccc(/C=C/c2ccnc3ccccc23)cc1	none (no result: miR-21 act, A549 viability, Nrf2 block, PTAP TSG101 blk, Nrf2 ARE act)
O=C(CSc1cn(CCNC(=O)c2ccc3ccccc3c2)c2ccccc12)NCc1ccco1	Nrf2 block 23µM
COc1ccc(C(=O)NCCn2cc(SCc3cccc(F)c3)c3ccccc32)cc1OC	miR-21 act inconclusive, Nrf2 block 23µM (no result: PTAP TSG101 blk)
Cc1ccc2nc(N/N=C\c3ccc([N+](=O)[O-])o3)nc(-c3ccccc3)c2c1	A549 viability 23µM, Nrf2 block inconclusive
COc1ccc(CCn2c(=S)[nH]c(=O)c3[nH]cnc32)cc1OC	none (no result: miR-21 act, GRP78 ERSR act, PTAP TSG101 blk, Nrf2 ARE act)
CCOC(=O)C1CCN(C(=O)c2ccc(OCC(=O)Nc3cccc(C(F)(F)F)c3)c(OC)c2)CC1	Nrf2 block 15µM (no result: miR-21 act)
O=C(CSc1cn(CCNC(=O)c2ccccc2F)c2ccccc12)Nc1ccccc1F	none (no result: PTAP TSG101 blk)
CCC(C)Nc1nc(N)c([N+](=O)[O-])c(Nc2ccccc2OC)n1 (configuration not stated)	A549 viability inconclusive, Nrf2 block 15µM
Oc1ccc(/C=N/Nc2nc(N3CCCCCC3)nc(N3CCCCCC3)n2)c(O)c1	miR-21 act inconclusive, Nrf2 block 15µM
Cc1c(C(=O)NC(C)(C)C)sc2ncnc(NCCN(C)C)c12	none (no result: miR-21 act, A549 viability, Nrf2 block, PTAP TSG101 blk, Nrf2 ARE act)
Cc1ccc(CN2CCc3nnc(C(NC(=O)c4ccoc4)C(C)C)n3CC2)cc1C (configuration not stated)	none (no result: miR-21 act, A549 viability, Nrf2 block, PTAP TSG101 blk, Nrf2 ARE act)
O=C(NC(=S)Nc1ccc(N2CCCCC2)c(Cl)c1)c1ccc2c(c1)OCCO2	Nrf2 block 9.2µM
O=C(C[n+]1cccc(Br)c1)c1ccc(Br)cc1	none (no result: miR-21 act, A549 viability, Nrf2 block, PTAP TSG101 blk, Nrf2 ARE act)
COCCCNC(=O)C1CCN(C(=O)c2cc3sccc3n2Cc2ccc(Cl)cc2)CC1	Nrf2 block inconclusive (no result: PTAP TSG101 blk)
COc1ccc(C2Nc3ccccc3C(=O)N2Cc2cccc(-c3ccccc3)c2)cc1COc1ccc(NC(C)=O)cc1 (configuration not stated)	Nrf2 block inconclusive (no result: miR-21 act, GRP78 ERSR act, PTAP TSG101 blk, Nrf2 ARE act)
CCc1ccc(-c2nc(CSCC(=O)N3CCN(c4ccccn4)CC3)c(C)o2)cc1	miR-21 act inconclusive, A549 viability inconclusive, Nrf2 block 16µM
CCOC(=O)N1CCC(NC(=O)CSCc2nc(-c3ccc(OCC)cc3)oc2C)CC1	none
CN(C)CC(C)(C)CNC(=O)c1cnn(-c2nccc(-c3ccc4c(c3)OCO4)n2)c1-c1ccco1	none (no result: miR-21 act, A549 viability, Nrf2 block, PTAP TSG101 blk, Nrf2 ARE act)
C(=N\Nc1nc(N2CCOCC2)nc(N2CCOCC2)n1)/c1ccco1	none (no result: A549 viability, Nrf2 block, GRP78 ERSR act, PTAP TSG101 blk, Nrf2 ARE act)
Cc1cc(Oc2ccc(C#N)cc2)nc(NCc2ccccc2)n1	Nrf2 block 16µM
COc1ccc(CN2CCC3(CC2)c2ccccc2[C@@H](NC(=O)c2ccccc2)[C@@H]3O)cc1O	none (no result: miR-21 act, A549 viability, Nrf2 block, PTAP TSG101 blk, Nrf2 ARE act)
CC(C)NC(=O)c1ccc(-n2c(-c3ccccc3)cc3c2CCCC3)cc1	Nrf2 ARE act inconclusive (no result: PTAP TSG101 blk)
Cn1cc(S(C)=O)c(=O)c2ccc(F)cc21 (configuration not stated)	none (no result: miR-21 act, A549 viability, Nrf2 block, PTAP TSG101 blk, Nrf2 ARE act)

Assay outcomes (PubChem BioAssay)
